Results filed as inconclusive are left out. Activity calls are given as the source filed them. Unless noted, the call rests on the fitted dose curve; in most records, active means well fitted curve in the direction sought with a large enough effect in the repeat runs; inconclusive means weak or mixed curves; inactive means no such curve, though single readings can be large; an effect the other way counts as inactive or inconclusive.
Key:
[1] = qHTS assay to identify small molecule antagonists of the estrogen receptor alpha (ER-alpha) signaling pathway using the BG1 cell line in the presence of 0.1 nM 17-beta-estradiol - cell viability counter screen (AID 1259241); further: nearly all actives have a fitted effect of over 40% in size
Procedure, shortened: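 In this screen, hormone-deprived VM7Luc4E2 cells were seeded at 4,000 per well, dosed with compound and 0.1 nM estradiol final, and incubated 22 hr at 37C and 5% CO2; fluorogenic live-cell protease signal reported viability.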

[2] = qHTS assay to identify small molecule antagonists of the androgen receptor (AR) signaling pathway using the MDA cell line in the presence of 0.5 nM R1881 - cell viability counter screen (AID 1259242); further: nearly all actives have a fitted effect of over 45% in size; further: potency means the concentration at half of the fitted maximal effect
Procedure, shortened: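 Steps: plate MDA-kb2 cells, rest 5 hr at 37C without CO2; pin in compounds in DMSO; add R1881 to 0.5 nM final; incubate 16 hr; add CellTiter-Fluor, 30 min; read fluorescence.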

[3] = biological target: Androgen receptor (Homo sapiens) (UniProt P10275); experiment: qHTS assay to identify small molecule antagonists of the androgen receptor (AR) signaling pathway using the MDA cell line in the presence of 0.5 nM R1881 (AID 1259243); further: nearly all actives have a fitted effect of over 50% in size; further: potency means the concentration at half of the fitted maximal effect
Procedure, shortened: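 Stably transfected MDA-kb2 cells express luciferase from an MMTV promoter bearing both AR and GR response elements. Compounds plus 0.5 nM R1881 (final) were incubated 16 hr at 37C without CO2, then luminescence measured.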

[4] = biological target: Estrogen receptor (Homo sapiens) (UniProt P03372); experiment: qHTS assay to identify small molecule antagonists of the estrogen receptor alpha (ER-alpha) signaling pathway using the BG1 cell line in the presence of 0.1 nM 17-beta-estradiol (AID 1259244); further: nearly all actives have a fitted effect of over 50% in size; further: potency means the concentration at half of the fitted maximal effect
Procedure, shortened: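 Antagonist mode: compounds in DMSO are pinned onto VM7Luc4E2 reporter cells, 0.1 nM final 17beta-estradiol is added, and after 22 h at 37C luciferase luminescence is measured with ONE-Glo.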

[5] = qHTS assay to identify small molecule HDAC inhibitors (AID 1259364); further: potency means the concentration at half of the fitted maximal effect;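 further: wild-type HCT-116 cells with endogenous class I/II HDAC activity; nearly all actives have a fitted effect of over 45% in size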; on activity change, negative = inhibition: top concentration of the series differs between compounds
Procedure, shortened: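 Cells (HCT-116, wild type) are seeded at 1,500 per well, incubated overnight, treated with compound in DMSO for 2 hr, then developed with HDAC-Glo I/II reagent for 30 min at room temperature.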

[6] = qHTS assay to identify small molecule HDAC inhibitors - cell viability counter screen (AID 1259365); further: series mostly up to about 92 µM; nearly all actives have a fitted effect of over 50% in size
Procedure, shortened: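 Measured quantity is CellTiter-Glo luminescence from wild-type HCT-116 cells after compound incubation of 2hr at 37C, 5% CO2; reagent developed 30min at room temperature.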

[7] = qHTS assay to identify small molecule agonists of the sonic hedgehog signaling (Shh) pathway - cell viability counter screen (AID 1259366); further: nearly all actives have a fitted effect of over 50% in size; further: potency means the concentration at half of the fitted maximal effect
Procedure, shortened: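 In quantitative high-throughput format, 3T3 Gli1-Luc cells were exposed to compounds for 24hr and multiplexed for viability using CellTiter-Fluor, incubated 1hr at 37C before the fluorescence read.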

[8] = qHTS assay to identify small molecule antagonists of the sonic hedgehog signaling (Shh) pathway - cell viability counter screen (AID 1259367); further: nearly all actives have a fitted effect of over 55% in size; further: potency means the concentration at half of the fitted maximal effect
Procedure, shortened: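 Viability was read by CellTiter-Fluor fluorescence in the same wells, reagent added 23 hr into compound treatment and incubated 1 hr at 37C. The 3T3 Gli1-Luc reporter cells (2,000/well) received conditioned medium after compound and ran 24 hr.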

[9] = qHTS assay to identify small molecule agonists of the sonic hedgehog signaling (Shh) pathway (AID 1259368; calls by dose curve;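 further: NIH/3T3-derived 3T3Gli1-Luc cells carrying a stable Gli1-driven firefly luciferase reporter; series mostly up to about 92 µM; nearly all actives have a fitted effect of over 15% in size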)
Procedure, shortened: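 Cells of a mouse NIH/3T3 clone stably expressing luciferase under the Gli1 transcriptional response element are exposed to test chemicals for 24 hr at 37 C. Pathway activation is detected as a rise in luminescence.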

[10] = qHTS assay to identify small molecule phospholipidosis (PLD) inducers (AID 1259344; active means well fitted curve in the direction sought with a large enough effect; an effect the other way counts as inactive or inconclusive)
Procedure, shortened: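 Phospholipid accumulation was scored by imaging: fixed, Hoechst-counterstained HepG2 cells stained with LipidTOX Red after 24 h compound exposure at 37 C. Read-outs were pit count and pit intensity per well or per cell, with amiodarone and DMSO controls.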
On the % scale 0 is the no-effect control and ±100 the full control effect.

Androgen receptor (Homo sapiens), sequence (P10275 whole entry, looked up): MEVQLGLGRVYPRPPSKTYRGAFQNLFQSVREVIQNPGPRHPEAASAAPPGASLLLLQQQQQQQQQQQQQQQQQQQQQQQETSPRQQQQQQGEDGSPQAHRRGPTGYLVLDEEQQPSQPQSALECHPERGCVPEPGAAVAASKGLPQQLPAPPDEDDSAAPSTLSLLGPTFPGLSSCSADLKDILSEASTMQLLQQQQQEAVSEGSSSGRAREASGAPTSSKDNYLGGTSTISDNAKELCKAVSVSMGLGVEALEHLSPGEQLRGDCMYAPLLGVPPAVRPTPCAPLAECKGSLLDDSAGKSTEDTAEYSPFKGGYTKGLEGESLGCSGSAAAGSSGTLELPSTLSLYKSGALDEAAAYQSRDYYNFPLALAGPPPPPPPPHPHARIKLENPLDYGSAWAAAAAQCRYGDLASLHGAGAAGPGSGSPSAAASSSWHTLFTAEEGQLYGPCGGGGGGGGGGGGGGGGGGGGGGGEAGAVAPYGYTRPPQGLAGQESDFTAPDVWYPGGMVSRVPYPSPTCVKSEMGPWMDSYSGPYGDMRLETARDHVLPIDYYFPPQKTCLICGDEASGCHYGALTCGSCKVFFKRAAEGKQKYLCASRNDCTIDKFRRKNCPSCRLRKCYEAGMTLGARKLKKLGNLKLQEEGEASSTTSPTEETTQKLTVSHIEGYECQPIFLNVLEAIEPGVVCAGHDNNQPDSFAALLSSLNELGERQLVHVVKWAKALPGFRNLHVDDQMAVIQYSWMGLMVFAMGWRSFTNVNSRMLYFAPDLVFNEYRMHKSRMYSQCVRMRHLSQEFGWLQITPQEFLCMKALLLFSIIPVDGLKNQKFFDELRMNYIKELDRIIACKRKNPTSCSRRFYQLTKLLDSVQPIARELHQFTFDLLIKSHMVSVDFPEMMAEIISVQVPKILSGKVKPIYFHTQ
Estrogen receptor (Homo sapiens), sequence (P03372 whole entry, looked up): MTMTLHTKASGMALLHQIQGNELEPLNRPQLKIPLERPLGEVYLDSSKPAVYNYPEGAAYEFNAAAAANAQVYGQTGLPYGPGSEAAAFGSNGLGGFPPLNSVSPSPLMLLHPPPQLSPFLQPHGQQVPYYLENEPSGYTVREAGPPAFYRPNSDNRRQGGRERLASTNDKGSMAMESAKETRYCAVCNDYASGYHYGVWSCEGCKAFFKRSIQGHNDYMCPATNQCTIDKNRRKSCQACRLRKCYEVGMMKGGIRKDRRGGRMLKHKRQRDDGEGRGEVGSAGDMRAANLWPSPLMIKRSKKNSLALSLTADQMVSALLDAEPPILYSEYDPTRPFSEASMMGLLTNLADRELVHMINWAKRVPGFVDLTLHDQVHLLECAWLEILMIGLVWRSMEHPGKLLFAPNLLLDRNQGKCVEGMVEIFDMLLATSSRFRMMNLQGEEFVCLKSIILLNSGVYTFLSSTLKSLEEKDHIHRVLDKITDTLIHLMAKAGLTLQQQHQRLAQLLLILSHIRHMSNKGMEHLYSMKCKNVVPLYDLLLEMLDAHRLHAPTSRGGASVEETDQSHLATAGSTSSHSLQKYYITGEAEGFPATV

C[C@]12CC[C@H]3[C@@H](CCC4=CC(=O)CC[C@@H]43)[C@@H]1CC[C@@H]2OC(=O)CCC1CCCCC1
inactive: Potency [1] | Potency [2] | Potency [3] | Potency [4] | Potency [5] | Potency [6] | Potency [7] | Potency [8] | Potency [9]

CNC(C)Cc1ccccc1OC (centres undefined)
inactive: Potency [1] | Potency [2] | Potency [4] | outcome [10] | Potency [5] | Potency [7] | Potency [8] | Potency [9]

COCCOCCO
inactive: Potency [1] | Potency [2] | Potency [4] | outcome [10] | Potency [6] | Potency [9]
active: Potency [8] 61.1 µM

C=CC(=O)NCNC(=O)C=C
inactive: Potency [1] | Potency [2] | Potency [3] | Potency [4] | outcome [10] | Potency [6] | Potency [8]

O=[N+]([O-])C(Br)(CO)CO
inactive: Potency [1] | Potency [2] | Potency [3] | Potency [4] | outcome [10] | Potency [5] | Potency [6]
active: Potency [7] 48.6 µM | Potency [8] 61.1 µM

C[C@@H]1CC[C@H]2[C@@H](C)C(=O)O[C@@H]3O[C@@]4(C)CC[C@@H]1[C@]32OO4
inactive: Potency [1] | Potency [2] | Potency [3] | outcome [10] | Potency [6] | Potency [7] | Potency [8]

COC(=O)C(Cl)C(=O)OC
inactive: Potency [1] | Potency [2] | Potency [4] | outcome [10] | Potency [7] | Potency [8] | Potency [9]

O=C1C(Cl)C(CCl)CN1c1cccc(C(F)(F)F)c1 (centres undefined)
inactive: Potency [1] | Potency [2] | Potency [5] | Potency [7] | Potency [8] | Potency [9]
active: Potency [3] 3.86 µM

COP(=S)(Oc1cc(Cl)c(Br)cc1Cl)c1ccccc1 (centres undefined)
active: Potency [3] 27.3 µM
inactive: Potency [1] | Potency [2] | Potency [4] | Potency [5] | Potency [7] | Potency [8] | Potency [9]

C(=NC1CCCCC1)=NC1CCCCC1
active: Potency [2] 8.69 µM | Potency [4] 43.3 µM
inactive: Potency [1] | Potency [5] | Potency [6] | Potency [7] | Potency [8] | Potency [9]

CCCN(CCC)c1c([N+](=O)[O-])cc(S(C)(=O)=O)cc1[N+](=O)[O-]
inactive: Potency [1] | Potency [2] | Potency [4] | Potency [5] | Potency [6] | Potency [7] | Potency [8] | Potency [9]

CCOP(=S)(OCC)Oc1cc(Cl)c(Br)cc1Cl
inactive: Potency [1] | Potency [2] | Potency [4] | Potency [5] | Potency [6] | Potency [7] | Potency [8]

C=CC(=O)OCC(C)C
active: Potency [5] 19.2 µM
inactive: Potency [1] | Potency [2] | Potency [4] | Potency [6] | Potency [7] | Potency [8]

CNP(=O)(OC)Oc1ccc(C(C)(C)C)cc1Cl (centres undefined)
inactive: Potency [1] | Potency [2] | Potency [4] | Potency [5] | Potency [6] | Potency [7] | Potency [8] | Potency [9]

O=C(NC(=O)c1c(F)cccc1F)Nc1ccc(OC(F)(F)C(F)OC(F)(F)F)c(Cl)c1 (centres undefined)
inactive: Potency [1] | Potency [2] | Potency [4] | Potency [5] | Potency [6] | Potency [7] | Potency [8]

CC(Cl)Cl
inactive: Potency [1] | Potency [2] | Potency [4] | Potency [5] | Potency [6] | Potency [7] | Potency [9]

O=C(OC1CCCCC1)c1ccccc1C(=O)OC1CCCCC1
inactive: Potency [1] | Potency [2] | Potency [4] | Potency [5] | Potency [6] | Potency [7] | Potency [8] | Potency [9]

NC(=O)C(Cl)(Cl)Cl
inactive: Potency [1] | Potency [2] | Potency [4] | Potency [5] | Potency [7] | Potency [9]

ClCC(Br)CBr (centres undefined)
inactive: Potency [1] | Potency [2] | Potency [4] | Potency [5] | Potency [6] | Potency [7] | Potency [8]

N#C/C(N)=C(/N)C#N
inactive: Potency [1] | Potency [2] | Potency [4] | Potency [5] | Potency [6] | Potency [7] | Potency [8] | Potency [9]

CC(C)N(C(=O)COc1nnc(C(F)(F)F)s1)c1ccc(F)cc1
inactive: Potency [1] | Potency [2] | Potency [4] | Potency [5] | Potency [6] | Potency [7] | Potency [8] | Potency [9]

CO[C@@H]1[C@H](OC(=O)NC(=O)CCl)CC[C@]2(CO2)[C@H]1[C@@]1(C)O[C@@H]1CC=C(C)C
inactive: activity change, negative = cytotoxicity [1] -6.95% [at 19 µM] | viability change, negative = cytotoxic [2] -0.0338% [at 19 µM] | activity change, negative = inhibition [4] -0.212% [at 19 µM] | activity change, negative = inhibition [5] -1.01% [at 19 µM] | activity change, negative = cytotoxicity [6] 12.9% [at 19 µM] | viability change, negative = cytotoxic [7] -8.47% [at 19 µM] | viability change, negative = cytotoxic [8] -7.4% [at 19 µM] | activity change [9] -3.77% [at 18.9 µM, active compounds read high]

COC(=O)C(Br)CBr (centres undefined)
inactive: Potency [1] | Potency [2] | Potency [4] | Potency [5] | Potency [6] | Potency [7] | Potency [8] | Potency [9]

CCCN(CC1CC1)c1c([N+](=O)[O-])cc(C(F)(F)F)cc1[N+](=O)[O-]
inactive: Potency [1] | Potency [2] | Potency [4] | Potency [5] | Potency [6] | Potency [7] | Potency [8] | Potency [9]

BrCCCCBr
inactive: Potency [1] | Potency [2] | Potency [4] | Potency [5] | Potency [6] | Potency [7] | Potency [8] | Potency [9]

O=C(CBr)OCc1ccccc1
inactive: Potency [1] | Potency [2] | Potency [4] | Potency [5] | Potency [6] | Potency [7] | Potency [8] | Potency [9]

CCCCCCC#N
inactive: Potency [1] | Potency [2] | Potency [4] | Potency [5] | Potency [6] | Potency [7] | Potency [8] | Potency [9]

COC(=O)C(C)N(C(=O)Cc1ccccc1)c1c(C)cccc1C (centres undefined)
inactive: Potency [1] | Potency [2] | Potency [4] | Potency [5] | Potency [6] | Potency [7] | Potency [8] | Potency [9]
